Experimental data from PubChem BioAssay AID2283131 (EPA ToxCast).
Results filed as inconclusive are left out. Active and inactive are the calls of the source. How the source made its calls: active means hit-call score of the fitted dose curve at least 0.9, where 1 is the maximum; inconclusive means response in the unintended direction; inactive means score below 0.9.

Molecular target: human Bruton's Tyrosine Kinase (BTK), BTK (gene 695) (UniProt Q06187)
Assay: NVS_ENZ_hBTK: NovaScreen (NVS) Enzymatic Assay for human Bruton's Tyrosine Kinase (BTK)
Procedure: NVS_ENZ_hBTK is a biochemical, single-readout assay that uses extracted gene-proteins in a cell-free assay. Measurements were taken 1 hour after chemical dosing in a 96-well plate.NVS_ENZ_hBTK is one of one assay component(s) measured or calculated from the NVS_ENZ_hBTK assay. It is designed to make measurements of enzyme activity, a form of enzyme reporter, as detected with fluorescence intensity signals by Fluorescence and electrophoretic mobility shift technology.Data from the assay component NVS_ENZ_hBTK was analyzed into 1 assay endpoint. This assay endpoint, NVS_ENZ_hBTK, was analyzed in the positive analysis fitting direction relative to DMSO as the negative control and baseline of activity. Using a type of enzyme reporter, loss-of-signal activity can be used to understand changes in the enzymatic activity as they relate to the gene BTK. Furthermore, this assay endpoint can be referred to as a primary readout, because this assay has produced multiple assay endpoints where this one serves a enzymatic activity function. To generalize the intended target to other relatable targets, this assay endpoint is annotated to the kinase intended target family, where the subfamily is non-receptor tyrosine kinase. […]

Sequence of human Bruton's Tyrosine Kinase (BTK), BTK (gene 695) (Q06187 whole entry, looked up): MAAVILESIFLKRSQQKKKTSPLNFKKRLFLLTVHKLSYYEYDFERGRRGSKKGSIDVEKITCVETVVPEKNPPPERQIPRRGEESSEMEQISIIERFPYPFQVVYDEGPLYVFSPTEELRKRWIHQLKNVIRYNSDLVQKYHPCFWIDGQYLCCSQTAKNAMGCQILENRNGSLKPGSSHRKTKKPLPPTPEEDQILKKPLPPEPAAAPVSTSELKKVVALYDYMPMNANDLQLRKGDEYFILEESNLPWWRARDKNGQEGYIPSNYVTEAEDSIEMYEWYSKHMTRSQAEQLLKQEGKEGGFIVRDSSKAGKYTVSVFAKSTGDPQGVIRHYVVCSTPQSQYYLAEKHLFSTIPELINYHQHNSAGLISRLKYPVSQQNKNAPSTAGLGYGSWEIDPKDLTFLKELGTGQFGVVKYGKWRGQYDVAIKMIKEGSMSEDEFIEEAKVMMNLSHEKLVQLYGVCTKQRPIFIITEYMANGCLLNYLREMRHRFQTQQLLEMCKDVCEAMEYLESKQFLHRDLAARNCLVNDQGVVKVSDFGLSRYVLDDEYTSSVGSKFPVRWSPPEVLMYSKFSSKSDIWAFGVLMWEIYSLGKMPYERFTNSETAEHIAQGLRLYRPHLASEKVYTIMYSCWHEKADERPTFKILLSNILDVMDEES

In the case of `S=C([S-])NCCNC(=S)[S-].[Mn+2]`, the AC50 is reported as 45.5 µM (active).

With `COCCO` the outcome was “inactive”.
